Shown is part of a subset that was picked to be rich in hits.
Tgondii IFNg: T. gondii growth inhibition with IFN-gamma, primary screen, cell-based. Toxoplasma gondii growth in IFN-gamma-treated host cells; stronger effect = lower value. activity change, negative = inhibition, % (test concentration not listed). 69,000 compounds, 3.8% hits; in the data active means activity change below about -70%, passing the limit was not always enough;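 further: host cells are HeLa cells infected with Toxoplasma gondii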
Of the large screens only hits and unclear results are named; the others gave an inactive call.

CCc1nc(OCC(=O)NCc2ccc3c(c2)OCO3)c2ccccc2n1	none
O=S(=O)(Nc1ccccc1N1CCOCC1)c1cccc2nonc12	none
COc1nccnc1-c1ccc2c(c1)OCO2	none
Cc1ccc(-c2nnc(SCC(=O)c3ccc4c(c3)n(C)c(=O)n4C)n2C)cc1	Tgondii IFNg -97.8
CCc1nncn1-c1ccccc1OCC(=O)O	none
Cc1oc2ccc(O)cc2c1C(=O)NCCCN1CC(C)CC(C)C1 (stereo not given)	none
COc1cc2c(cc1CN1CCCN(c3ccnc(C)c3)CC1)OCCO2	none
COc1cccc(-c2nc3c(s2)CN(C(=O)Nc2ccc(Br)cc2)CC3)c1	none
Cc1cccc(NC(=O)CN2C(=O)CCc3cc(S(=O)(=O)N4CCCCC4)ccc32)c1	none
Cc1ccc(-c2nnc(-c3nc(NCCc4cccs4)c4ccccc4n3)o2)cc1	none
N#Cc1ccc(-c2ccc(C3[C@@H]4CN(C(=O)C5CCCCC5)C[C@H]3N4)cc2)cc1 (stereo not given in full)	none
COc1ccc(-c2nc(C)c(CCNS(=O)(=O)c3ccc(Oc4ccccc4)cc3)s2)cc1OC	Tgondii IFNg -97.4
CCC(=O)Nc1ccc2c(c1)CCC(=O)N2CC(C)C	none
CO[C@H]1CN(C)C(=O)c2cc(NC(=O)c3ccc(Oc4ccccc4)cc3)ccc2OC[C@@H](C)NC[C@@H]1C	Tgondii IFNg -113.9
CC1(C)CC(N2CCC(CN)C2)CC(C)(C)N1 (stereo not given)	none
Cc1ccc(-c2nnc(-c3ccc4c(c3)OCO4)o2)cc1	none
COc1cc2ncnc(Nc3ccc(O)c(Br)c3)c2cc1OC	Tgondii IFNg -74
CCCC(=O)N1CCc2c([nH]c3ccccc23)C1c1ccc(SC)cc1 (stereo not given)	none
OCc1ccccc1-c1nccc2occc12	none
COCCC(=O)c1cc(-c2cnc(-c3cccnc3)nc2)cn1C	none
Cc1cc(C(=O)Nc2ccc3c(c2)C(=O)N(C)[C@H]2CC[C@@H](CC(=O)NCc4ccc(-c5ccccc5)cc4)O[C@H]2CO3)no1	Tgondii IFNg -79
CCS(=O)(=O)N1CCC2(CC(=O)N(c3cnn(C)c3)C2)C1 (stereo not given)	none
CCOC(=O)c1nc(NCc2ccccc2OC)c2ccccc2n1	none
O=C(Nc1csc(Cc2c(Cl)cccc2Cl)n1)NN1CCOCC1	none
CCCC(=O)Nc1ccc2c(c1)OC[C@@H](C)N(C(=O)c1cccnc1)C[C@H](C)[C@@H](OC)CN(C)C2=O	none
COc1ccc(-n2c(C)c([N+](=O)[O-])c3ccc(O)cc32)cc1	Tgondii IFNg -77
COc1cc2oc3cc(OC)c(OC)c(CC=C(C)C)c3c(=O)c2c(O)c1CC=C(C)C	none
Cc1nnc(SCC(N)=O)n1-c1cccc(Cl)c1	none
O=C(Nc1ccc(Cl)cc1)Nc1ccc(Cl)c(C(F)(F)F)c1	Tgondii IFNg -76.6
C[C@H](CO)N1C[C@H](C)[C@H](CN(C)Cc2ccc(Oc3ccccc3)cc2)Oc2ccc(N(C)C)cc2C1=O	none
CC(C)NC(=O)N1[C@@H]2CN(C)c3ccccc3[C@@H]2[C@@H]1CO	none
CC(C)c1ccc(NC(=O)Cn2ncc3c(N4CCN(c5ccccn5)CC4)ncnc32)cc1	none
Cc1nc2ccc(C(=O)N(Cc3noc(C)n3)C(C)C)cc2[nH]1	none
O=C(NCc1csc2ccc(Cl)cc12)c1cccnc1Oc1ccc(Cl)cc1	none
CCOc1ccc(-c2nc(Cn3nnc(C(=O)Nc4ccc(Br)c(C)c4)c3C)c(C)o2)cc1	none
CN(C)C(=O)N1CCO[C@@H]2[C@H]1CC[C@H]2OCCN1CCCC1	none
CCOc1ccc(NC(=O)NCC(c2cccnc2)c2c[nH]c3ccccc23)cc1 (stereo not given)	none
CC(=O)N1CC(=O)N(c2ccccc2)CC12CCN(CC1CCOCC1)C2 (stereo not given)	Tgondii IFNg -85.9
COc1cc(Cl)ccc1C(=O)NCC1CCCN(C)C1 (stereo not given)	none
CC1CCN(S(=O)(=O)c2ccc3c(ccc(=O)n3CC(=O)NC3CCCCC3)c2)CC1	none
COCC(=O)N(C)C[C@H]1[C@H](c2ccccc2)[C@H](CO)N1C(=O)Cc1ccncc1	none
CC1=C(C(=O)N2CCc3ccccc3C2)C2(CCN(S(=O)(=O)c3cccs3)CC2)OC1=O	none
COc1ccc(S(=O)(=O)Nc2ccc3c(c2)CCC(=O)N3CC(C)C)cc1	none
COc1cc(NC(=O)c2nc(-c3cccc(F)c3)n3c2CCCCC3)cc(OC)c1OC	Tgondii IFNg -105
Cc1cccc(C)c1NC(=O)C(=O)NCCc1sc(-c2ccc(F)cc2)nc1C	none
Cc1ccc(/C=C2\C(=O)C3(C)CCC2C3(C)C)cc1 (stereo not given)	none
O=C(NCc1n[nH]c2c1CCC2)c1coc2c1C(=O)CCC2	none
O=C(NCc1ccccc1)c1c(O)c2cccnc2n(-c2ccc(F)cc2)c1=O	none
CNc1ncccc1CN1C[C@H](C(=O)N(C)C)[C@@H](c2ccc(CNC(C)=O)cc2)C1	none

High-throughput results as filed in PubChem.
